Experiments:
Experiment in all cases: thermal shift delta Tm vs DMSO control; higher = stronger stabilization (binding)
Settings in all cases: 12.5 µM; protein concentration 2 µM
LOC_OS01G57100-cb003 = test system: LOC_OS01G57100-cb003
In short: (§1)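 Compounds dissolved in DMSO were added to purified rice kinase domain constructs, which had been expressed in E. coli, for differential scanning fluorimetry. Each well held 19.5 μl of 2 μM kinase in 100 mM potassium phosphate pH 7.5, 150 mM NaCl, 10% glycerol and 5 × SYPRO Orange. Fluorescence was followed from 25°C to 95°C at a rate of 0.05°C/s. Shifts in Boltzmann-fitted melting temperature are triplicate means relative to DMSO-only protein.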

LOC_OS01G60330-cb001 = test system: LOC_OS01G60330-cb001
In short: as §1

LOC_OS01G60700-cb002 = test system: LOC_OS01G60700-cb002
In short: as §1

LOC_OS01G63280-cb003 = test system: LOC_OS01G63280-cb003
In short: as §1

LOC_OS01G67340-cb003 = test system: LOC_OS01G67340-cb003
In short: as §1

LOC_OS01G70970-cb002 = test system: LOC_OS01G70970-cb002
In short: as §1

LOC_OS02G07810-cb001 = test system: LOC_OS02G07810-cb001
In short: as §1

LOC_OS02G08530-cb003 = test system: LOC_OS02G08530-cb003
In short: as §1

LOC_OS02G14120-cb001 = test system: LOC_OS02G14120-cb001
In short: as §1

LOC_OS02G17970-cb001 = test system: LOC_OS02G17970-cb001
In short: as §1

LOC_OS02G45750-cb003 = test system: LOC_OS02G45750-cb003
In short: as §1

LOC_OS02G54510-cb004 = test system: LOC_OS02G54510-cb004
In short: as §1

LOC_OS03G04050-cb001 = test system: LOC_OS03G04050-cb001
In short: as §1

LOC_OS03G12390-cb001 = test system: LOC_OS03G12390-cb001
In short: as §1

LOC_OS03G27990-cb004 = test system: LOC_OS03G27990-cb004
In short: as §1

LOC_OS03G50450-cb001 = test system: LOC_OS03G50450-cb001
In short: as §1

LOC_OS03G50810-cb003 = test system: LOC_OS03G50810-cb003
In short: as §1

LOC_OS04G35114-cb001 = test system: LOC_OS04G35114-cb001
In short: as §1

LOC_OS04G38480-cb003 = test system: T1, LOC_OS04G38480-cb003
T1 sequence (whole entry): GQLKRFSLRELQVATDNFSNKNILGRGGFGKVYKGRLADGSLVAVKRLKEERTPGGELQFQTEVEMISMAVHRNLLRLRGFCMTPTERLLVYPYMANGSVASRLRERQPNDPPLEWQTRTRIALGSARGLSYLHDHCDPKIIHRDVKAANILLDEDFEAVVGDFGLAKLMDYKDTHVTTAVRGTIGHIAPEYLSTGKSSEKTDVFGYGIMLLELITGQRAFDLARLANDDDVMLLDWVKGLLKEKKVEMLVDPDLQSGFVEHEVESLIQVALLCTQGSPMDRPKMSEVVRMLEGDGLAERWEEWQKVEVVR
In short: as §1

LOC_OS04G41100-cb001 = test system: T2, LOC_OS04G41100-cb001
T2 sequence (whole entry): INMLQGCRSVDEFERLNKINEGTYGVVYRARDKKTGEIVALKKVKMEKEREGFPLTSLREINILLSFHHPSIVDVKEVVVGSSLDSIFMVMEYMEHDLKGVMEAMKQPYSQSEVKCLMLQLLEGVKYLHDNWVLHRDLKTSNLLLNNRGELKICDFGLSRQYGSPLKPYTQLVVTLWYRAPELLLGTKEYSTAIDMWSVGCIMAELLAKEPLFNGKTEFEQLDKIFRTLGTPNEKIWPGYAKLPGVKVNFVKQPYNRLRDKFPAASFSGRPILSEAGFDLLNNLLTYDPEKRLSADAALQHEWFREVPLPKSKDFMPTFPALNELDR
In short: as §1

SMILES	thermal shift delta Tm (LOC_OS01G57100-cb003) [°C]	thermal shift delta Tm (LOC_OS01G60330-cb001) [°C]	thermal shift delta Tm (LOC_OS01G60700-cb002) [°C]	thermal shift delta Tm (LOC_OS01G63280-cb003) [°C]	thermal shift delta Tm (LOC_OS01G67340-cb003) [°C]	thermal shift delta Tm (LOC_OS01G70970-cb002) [°C]	thermal shift delta Tm (LOC_OS02G07810-cb001) [°C]	thermal shift delta Tm (LOC_OS02G08530-cb003) [°C]	thermal shift delta Tm (LOC_OS02G14120-cb001) [°C]	thermal shift delta Tm (LOC_OS02G17970-cb001) [°C]	thermal shift delta Tm (LOC_OS02G45750-cb003) [°C]	thermal shift delta Tm (LOC_OS02G54510-cb004) [°C]	thermal shift delta Tm (LOC_OS03G04050-cb001) [°C]	thermal shift delta Tm (LOC_OS03G12390-cb001) [°C]	thermal shift delta Tm (LOC_OS03G27990-cb004) [°C]	thermal shift delta Tm (LOC_OS03G50450-cb001) [°C]	thermal shift delta Tm (LOC_OS03G50810-cb003) [°C]	thermal shift delta Tm (LOC_OS04G35114-cb001) [°C]	thermal shift delta Tm (LOC_OS04G38480-cb003) [°C]	thermal shift delta Tm (LOC_OS04G41100-cb001) [°C]
C[C@H](CN(C)C)Oc1nc(Nc2cc3cccc(Cl)c3cn2)cnc1C#N	0.95	1.48	1.39	0.39	0.6	0.34	0.31	1.68	2.95	2.26	2.56	0.35	0.34	1.56	0.61	0.13	1.33	1.48	1.13	0.28
Cn1sc(=O)n(Cc2ccccc2)c1=O	3.29	-0.15	2.66	1.02	-1.31		2.24	-1.23	-0.52	1.81	-1.04	-2	-0.78	-3.39	-9.72	-0.11	-3.78	0.63	1.35	0.43
Nc1nc(Nc2ccc(S(N)(=O)=O)cc2)nn1C(=O)c1c(F)cccc1F	1.36	7.23	0.65	3.58	3.74	3.11	1.06	1.98	8.28	0.44	9.34	2.82	-0.19	9.07	3.59	0.97	3.42	4.58	2.97	2.3
C=CC(=O)Nc1cccc(Oc2nc(Nc3ccc(N4CCN(C)CC4)cc3)nc3ccsc23)c1	2.41	0.93	3.14	0.86	0.85	1.8	1.13	2.66	3.63	2.18	1.44	0.64	0.99	1.24	1.38	1.3	1.96	2.13	2.26	0.71
OC(c1cc(-c2ccc(Cl)cc2)nc2ccccc12)C1CCCCN1 (configuration not stated) [Vacquinol-1]	2.48	1.32	1.39	0.78	1.06	0.39	0.67	0.72	0.39	0.79	1.11	-0.34	0.42	0.39	0.57	1.11	0.65	0.88	1.95	0.59
COCC(=O)NC/C=C/c1ccc2ncnc(Nc3ccc(Oc4ccc(C)nc4)c(C)c3)c2c1	-0.71	0.77	0.69	-0.33	-0.68	0.44	0.15	0.52	-0.57	-0.14	0.33	-0.01	0.28	-0.25	-0.01	-0.22	-0.16	1.94	0.14	0.5
COc1ccc(-c2cc3c(C)nc(N)nc3n([C@H]3CC[C@H](OCCO)CC3)c2=O)cn1	2.79	0.98	0.9	0.37	0.23	0.14	1.27	1.09	1.12	0.63	0.52	0.05	0.5	0.41	0.17	0.14	0.45	0.77	1.08	0.32
O=c1c(O)c(-c2cc(O)c(O)c(O)c2)oc2cc(O)cc(O)c12 [Myricetin]	7.25	8.95	-2.19		2.79	2.23	2.22	2.57	2.73	5.74	0.6	-0.42	1.12	1.2	1.89	2.61	-0.73	2.51	3.89	0.92
Cn1c(=O)c(Oc2ccc(F)cc2F)cc2cnc(NC(CCO)CCO)nc21	1.18	0.87	1.45	0.27	0.29	0.4	0.02	1.22	1.36	1	0.76	0.53	0.43	-0.19	0.49	0.26	0.46	0.71	0.93	0.09
Cc1ccc(C(=O)Nc2ccc(CN3CCN(C)CC3)c(C(F)(F)F)c2)cc1C#Cc1cnc2[nH]ncc2c1 [GZD824 Dimesylate]	1.83	4.46	1.12	16.6	2.51	5.22	0.8	3.54	4.33	0.61	10.6		0.96	3.54	1.61	1.08	6.3	1.99	1.28	2.67
CCOc1cc2ncc(C#N)c(Nc3ccc(F)c(Cl)c3)c2cc1NC(=O)/C=C/CN(C)C [Pelitinib (EKB-569)]	2.45	0.74	0.94	-0.05	0.12	0.22	0.84	0.59	0.98	0.01	4.93	0.37	0.32	0.42	3.2	0.73	1.15	5.5	0.56	0.56
